Results as given in PubChem BioAssay AID492960 (National Center for Advancing Translational Sciences (NCATS), 2010).
Records with an inconclusive call do not appear. Calls of active or inactive are those of the source. The call rests on the fitted dose curve; in most records, active means well fitted curve in the direction sought with a large enough effect; inconclusive means small, poorly fitted or top-dose-only effect, or effect the other way, or another doubt; inactive means no such curve, though single readings can be large or run the other way.

Assay: Secondary Assay for lipid storage modulators: HepG2 cell LDSA assay for probe SAR
Details: HepG2 lipid droplet BODIPY, laser-scanning cytometry, 18-24 h; series mostly up to 46.1 µM; activity, negative = less lipid: at the top concentration
Description: NIH Molecular Libraries Probe Production Centers Network [MLPCN] NIH Chemical Genomics Center [NCGC] MLPCN Grant: 1 R03 MH085686-01 Assay Submitter (PI): Beller, Mathias; Max-Planck-Institut fur Biophysikalische Chemie NCGC Assay Overview: Storing lipids as a reservoir for energy or the anabolism of elementary metabolites is a common feature of probably all cells and is conserved from bacteria to humans. The universal cellular lipid storage organelle is the so-called lipid storage droplet (LD). Although ubiquitous, LDs share a simple structure composed of a hydrophobic core that harbors the storage lipids, which is shielded by a droplet-specific phospholipid monolayer to which proteins are attached. The current model of LD biogenesis involves an incorporation of the lipid core into the membrane leaflets of the endoplasmic reticulum (ER) followed by a subsequent budding-like maturation of a LD, which ultimately pinches off. Once released, LD volume can increase by localized lipogenesis or fusion of existing droplet. Storage lipids are re-mobilized enzymatically by lipase activity. Lipase regulation in the adipocyte is heavily studied and involves multiple components including catecholamine signaling, the LD-associated proteins Perilipin and comparative gene identification (CGI-58) and at least two lipases named hormone sensitive lipase (HSL) and adipocyte triglyceride lipase (ATGL). LD regulation outside of the adipocyte is poorly understood and only few components are known. However, there is an urgent need to learn more about ectopic fat depots as mislocalized storage of lipids, for example in the liver or muscle, is an eminent health problem associated with insulin resistance or the metabolic syndrome.
NCGC Assay Protocol Summary: The assay was performed with HepG2 cells, using an oleic acid feeding protocol similar to the S3 assay. We dispensed 4 uL of cells to give 700 cells/well into Greiner bio-one 1,536-well plates (black walled, clear bottom). Triacsin C (Sigma-Aldrich T-4540), an inhibitor of long-chain fatty acyl CoA synthetase that blocks synthesis of triglycerides, was used as a positive control for lipid under-storage using a final concentration of 20 uM. The orexin antagonist, SB408124 - previously identified to stimulate lipid over-storage, was used as a positive control for lipid over-storage using a final concentration of 20 uM. A total of 23 nL of compound solution of different concentrations were transferred to the assay plates using a Kalypsys pin tool equipped with a 1,536-pin array containing 10-nL slotted pins (FP1S10, 0.457-mm diameter, 50.8 mm long; V&P Scientific). One microliter of oleic acid was added (400 uM final concentration), and the plate was lidded with stainless steel rubber gasket lined lids containing pinholes. After 18-24 h incubation at […] and 95% humidity, 4 uL of the dyes BODIPY 493/503 (Molecular Probes) and the Cell Tracker Red CMTPX dye (Molecular Probes) were added to the wells to stain lipid droplets and enumerate cell number, respectively. Fluorescence was detected by excitation of the fluorophores with a 488-nm laser on an Acumen Explorer (TTP Lab Tech). The total intensity in channel 2 (500-530 nm) reflected lipid droplet accumulation. Cells were detected using channel 3 (575-640 nm) with 5-um width and 100-um depth filters. The ratio of the number of objects in PMT channel 2 over the number of objects in PMT channel 3 was also calculated. Percent activity was computed relative to an internal control (100% inhibited lipid droplet deposition due to the presence of 20 uM Triacsin C), which was added to 32 wells/plate.

SMILES | activity, negative = less lipid | Potency
CCOc1ccc(CCNC(=O)c2cc3sccc3[nH]2)cc1OCC | 15.8% (inactive) | –
CCOc1ccc(CCNC(=O)C2=C(C)OCCO2)cc1OCC | 13% (inactive) | –
O=C(NC1CCCc2c1cnn2-c1ccc(F)cc1F)c1cccs1 (stereo unspecified) | -28.1% (inactive) | –
CCOc1ccc(CCNC(=O)c2cccc(C(=O)c3ccccc3)c2)cc1OCC | 11.7% (inactive) | –
CCOc1ccc(CCNC(=O)c2cc3sccc3n2Cc2cccc(C)c2)cc1OCC | -22.1% (inactive) | –
CCOc1ccc(CCNC(=O)C2CCCCC2)cc1OCC | 26% (inactive) | –
O=C(NCCc1ccc2c(c1)OCO2)c1cc2sccc2n1Cc1ccccc1 | 11.7% (inactive) | –
O=C(c1cc2sccc2n1Cc1ccccc1)N(CCc1ccc(O)c(O)c1)Cc1ccccc1 | 0% (inactive) | –
C[C@@H](NCCCc1cccc(C(F)(F)F)c1)c1cccc2ccccc12 | -13% (inactive) | –
CCOc1ccc(CCNC(=O)c2cc3sccc3n2CC=C(C)C)cc1OCC | -19.5% (inactive) | –
CCOC(=O)C1CCN(C(=O)C2(NC(=O)Nc3ccccc3Cl)CC2)CC1 | -15.6% (inactive) | –
CN(C)CC(=O)NC1CCCc2c1cnn2-c1ccc(F)cc1F (stereo unspecified) | -19% (inactive) | –
CCOc1ccc(CCNC(=O)c2ccccn2)cc1OCC | 48.1% (inactive) | –
O=C(NC1CCCc2c1cnn2-c1ccc(F)cc1F)c1ccccn1 (stereo unspecified) | – | inactive
CCOc1ccc(CCNC(=O)c2ccc(C3(C(F)(F)F)N=N3)cc2)cc1OCC | 36.4% (inactive) | –
CCCn1c(-c2ccc(OC)cc2)cnc1SCC(=O)Nc1nc(C)c(C)s1 | 6.49% (inactive) | –

SMILES | activity, negative = less lipid | Potency
CC1(C)CCC(c2ccc(Cl)cc2)=C(CN2CCN(c3ccc(C(=O)NS(=O)(=O)c4ccc(N[C@H](CCN5CCOCC5)CSc5ccccc5)c(S(=O)(=O)C(F)(F)F)c4)cc3)CC2)C1 | 87% (inactive) | –
O=C(NC1CCCc2c1cnn2-c1ccc(F)cc1F)c1ccc(C2(C(F)(F)F)N=N2)cc1 (stereo unspecified) | 7.79% (inactive) | –
O=C(O)CCc1ccc(NCc2cccc(Oc3ccccc3)c2)cc1 | 1.3% (inactive) | –
Cc1cc(SCc2sc(-c3ccc(C(F)(F)F)cc3)nc2C)ccc1OCC(=O)O | 1.3% (inactive) | –
COc1ccc(CCNC(=O)c2cc3sccc3n2Cc2ccccc2)cc1OC | 11.7% (inactive) | –
O=C(NC1CCCc2c1cnn2-c1cc(F)cc(F)c1)c1cccc2nccnc12 (stereo unspecified) | 19.5% (inactive) | –
CCOc1ccc(CCNC(=O)c2cccs2)cc1OCC | 40.3% (inactive) | –
CCOC(=O)C1CCN(C(=O)C2(NC(=O)NCc3ccccc3)CCCCC2)CC1 | -15.6% (inactive) | –
CCOc1ccc(CCNC(=O)c2ccc3ccccc3n2)cc1OCC | 61% [at 38.8 µM] (inactive) | –
O=C(NC1CCCc2c1cnn2-c1ccc(F)cc1F)C1CCCCN1 (stereo unspecified) | -13.5% (inactive) | –
Cc1ccc(-c2cnc(SCC(=O)Nc3nccs3)n2Cc2ccco2)cc1 | 13% (inactive) | –
O=C(O)c1cccc(-c2noc(-c3ccccc3F)n2)c1 | 9.09% (inactive) | –
CCOc1ccc(CCNC(=O)c2cc3sccc3n2CC)cc1OCC | – | 11.2 µM (active)
CCOC(=O)C1CCN(C(=O)C2(NC(=O)Nc3ccccc3Cl)CCC2)CC1 | 1.3% (inactive) | –
CCOc1ccc(CCNC(=O)C2(c3ccccc3)CC2)cc1OCC | -5.19% (inactive) | –
